TROY NFkB inh = blocks TROY-dependent signaling in reporter cells. inhibition, % at 10 µM. Q293 LMP1-TROYcd NF-kB luciferase reporter, 4 h. 360,000 compounds, 0.98% hits;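 active = compounds whose plate-normalised and pattern-corrected inhibition of the luciferase reporter signal at the single screening dose is 50% or more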
MITF TRPM1 inh = reduces MITF-dependent TRPM1 promoter luciferase signal; SK-MEL-5 TRPM1 promoter luciferase, 24 h; inhibition, % at 12.5 µM; 330,000 compounds, 0.83% hits; AID 488899;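 active = mean inhibition across replicates of 60% or more, whatever share of single replicates reaches that level; inconclusive = some that reach 60%, reason not given; inactive = mean inhibition across replicates below 60%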
EBV LMP1 NFkB = inhibitors of Epstein-Barr LMP1-induced NF-kappaB reporter. LMP1-induced NF-kappaB luciferase reporter cells, luminescence. inhibition, % at 12.5 µM. 350,000 compounds, 0.69% hits. AID 504558; in the data active = inhibition above about 41%; inconclusive = no clear call, values can overlap the other calls;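 also: 0% = neutral control wells and 100% = reference inhibitor control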
HIF-2a inh = blocks HIF-2a reporter activity; 360,000 compounds, 0.72% hits; 786-0 RCC cells HIF-2a reporter, luciferase luminescence, overnight; AID 624352; inhibition, % at 18.8 µM;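 active = inhibition of the luminescence signal of 40% or more relative to plate controls, in a single-dose primary screen at 18.75 µM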
Shn3 3UTR inh = inhibitors of Schnurri-3 3'UTR reporter in osteoblasts; Clone20 osteoblast Shn3 3'UTR firefly luciferase, 24 h; inhibition, % at 12.5 µM; 360,000 compounds, 0.52% hits;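 active = mean inhibition of at least 75% with every replicate also reaching 75%; inconclusive = mean inhibition at least 75% but some replicate below; inactive = mean inhibition below 75%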;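 also: 0% = median of neutral control wells and 100% = pilot-screen positive control compound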
TWEAK-Fn14 inh = inhibitors of TWEAK-Fn14 interaction signaling. 360,000 compounds, 2% hits. inhibition, % at 10 µM. AID 1159606. TWEAK-stimulated Fn14 reporter cells, luciferase luminescence, 8 h; in the data active = inhibition above about 50%
* marks the source's active call; other numbers are inactive results; ? = inconclusive; · = no result shown; ! = not active in a repeat. In the library only some 3.4% were active in any assay of this set; here they are far more common.

SMILES	TROY NFkB inh	MITF TRPM1 inh	EBV LMP1 NFkB	HIF-2a inh	Shn3 3UTR inh	TWEAK-Fn14 inh
Cc1ccnc(SCC(=O)Nc2sccc2C#N)n1	-4.0	-3.6	4.8	-20.2	9.3	-5.2
COc1ccc(/C=C2\SC(=S)N(CCC(=O)NC3=NCCS3)C2=O)cc1OC	6.0	6.9	20.6	54.4*	24.4	47.0
COC(=O)c1sc2nc(C)nc(SCC(=O)Nc3sccc3C(N)=O)c2c1C	48.6	-2.1	9.3	4.7	14.4	59.7*
O=C(Nc1ccccc1)Nc1nnc(-c2ccccc2)o1	14.2	-10.1	-3.4	-85.1	-9.8	-14.1
CCCN1CCC(=NNc2ccc(C(=O)O)cc2)CC1	40.6	-26.2	-2.6	-14.4	-33.8	52.3*
CC1CCc2nc(NC(=O)c3ccc(S(=O)(=O)N4CCCc5ccccc54)cc3)sc2C1 (stereo unspecified)	8.6	19.6	39.0	2.4	81.6	54.8*
CC(C)CCN1CCN(Cc2cc(F)ccc2-n2cccn2)CC1CCO (stereo unspecified)	7.2	-1.9	-1.0	11.3	-7.2	-12.1
Cc1ccccc1C[n+]1cccc2ccccc21	-3.3	14.9	1.2	9.2	1.8	-9.5
CCOc1ccc(C(=O)Nc2cc(NC(=O)c3ccc(OCC)c(Cl)c3)cc(C(=O)O)c2)cc1Cl	43.1	-13.9	-3.7	2.5	-10.8	-23.3
CC(C)CC(NC(N)=O)C(=O)Nc1ccc2c(c1)OCO2 (stereo unspecified)	-27.4	-24.3	-6.9	-105.2	-28.7	-11.7
CCc1cc(C(=O)Nc2cc(S(=O)(=O)N3CCOCC3)ccc2N2CCN(CC)CC2)sc1C	2.5	2.5	-0.2	3.8	-18.8	-13.2
CC(C)n1cc(CN2CCCC(CO)(Cc3cccc(Cl)c3)C2)cn1 (stereo unspecified)	50.9*	0.4	-2.5	17.4	3.9	11.5
O=C(Nc1ccccc1C(F)(F)F)N1CCC(n2c(=O)[nH]c3ccccc32)CC1	·	7.6	14.1	19.1	8.5	3.0
O=C(Nc1ccccn1)c1ccc2c(=O)n3c(nc2c1)CCCCC3	12.8	-12.0	-4.8	-55.4	-24.4	56.1*
COc1ccc(C(=O)Nc2cccc(C(=O)N/N=C/c3ccc(OC)cc3OC)c2)cc1	-26.2	54.1	66.6*	58.5*	9.8	21.9
O=c1cc(-c2ccccc2)oc2cccc(O)c12	-38.9	-20.6	-0.4	-207.5	-33.4	-32.9
CCC[n+]1c(C)sc2c3c(ccc21)CCCC3	-10.4	67.4*	22.9	5.8	92.1*	3.8
CC(C)Oc1ccc(S(=O)(=O)N2CCOCC2)cc1NC(=O)CCCSc1ccccc1	-3.2	-8.7	4.2	3.0	-9.6	15.4
O=C1c2ccccc2C(=O)c2[nH]c(=O)[nH]c21	53.8*	100.5*	88.6*	7.1	70.5	45.1
Nc1c(C(=O)Nc2cccc(C(=O)O)c2)sc2nc3c(cc12)CCCC3	-49.3	80.4*	57.2*	76.8*	32.2	29.3
NC(=S)NN=Cc1nccc2ccccc12	30.6	38.0	82.1*	-155.4	79.2	76.5*
CCOC(=O)CSc1nc(C(C)C)nc2sc(C)c(C)c12	-18.4	-1.4	-2.0	3.4	-13.0	-3.5
Cc1cc[n+](CC(=O)c2cc3ccccc3oc2=O)cc1	52.4*	2.5	2.8	-59.9	4.1	40.2
O=c1c(O)c(-c2ccc(O)c(O)c2)oc2cc(O)ccc12	20.8	-12.7	4.5	-86.3	-25.1	55.5*
Cc1ccc(/C=C/C(=O)N2CCN(S(=O)(=O)c3cccs3)CC2)o1	15.9	19.4	0.0	8.7	-18.2	85.7*
SMILES	TROY NFkB inh	MITF TRPM1 inh	EBV LMP1 NFkB	HIF-2a inh	Shn3 3UTR inh	TWEAK-Fn14 inh
Cc1cccc(C)c1NC(=O)CCCSc1nc2ccccc2s1	2.0	4.9	-7.1	-54.5	1.5	-24.8
CCOc1ccccc1NC(=O)c1ccc(C(=O)Nc2ccccc2OCC)nc1	11.3	5.9	-16.3	10.1	23.3	-11.2
COc1ccc(C(C(=O)NCc2ccccc2)n2c(-c3ccccn3)nc3ccccc32)cc1 (stereo unspecified)	·	·	·	1.3	·	·
O=C(CSc1nc2ccccc2c(=O)n1-c1ccccc1Cl)NCC1CCCO1 (stereo unspecified)	-4.7	·	-1.8	-10.1	14.0	5.4
Cc1ccc(S(=O)(=O)N2CCN(C(=O)CSc3nnnn3C)C2)cc1	16.4	-14.2	62.1*	17.4	23.5	-4.7
COc1cccc(C(=O)CC(=O)C(=O)Nc2ccc(C)cc2Cl)c1	35.6	-4.2	46.4*	8.5	3.1	91.2*
O=C1OC(N2C(=O)CC[C@H]2C(=O)Nc2ccc3c(c2)OCO3)c2ccccc21 (stereo partly specified)	-4.2	4.4	-3.4	-22.8	-13.3	-4.4
Cc1ccccc1N=Nc1ccc(O)c2ncccc12	-10.5	76.4*	43.6*	1.2	?	-56.6
CC1(C)Cc2nc3sc4c(SCC(=O)NCc5ccccc5)ncnc4c3cc2CO1	-21.0	-7.2	12.7	-174.4	-36.1	36.8
O=C(Nc1ccc(Cl)cc1)Nc1cccc(C(=O)O)c1	-56.0	80.5*	62.0*	65.7*	15.5	11.4
O=C(CCCN1C(=O)/C(=C/c2ccccc2Cl)SC1=S)NNC(=O)c1ccncc1	68.0*	10.0	8.0	82.2*	14.7	78.5*
O=[N+]([O-])c1ccc(N2CCN(Cc3cccc([N+](=O)[O-])c3)CC2)cc1	-4.8	6.0	53.5*	11.9	15.9	-7.0
CSc1nsc(NN)n1	-53.2	·	-9.7	-10.3	-24.4	-27.8
Cn1c(=O)c2c(SCC(=O)N3CCCc4ccccc43)nc(CC(C)(C)C)nc2n(C)c1=O	0.4	2.6	14.5	53.3*	-14.5	30.2
COC(=O)COc1ccc(S(=O)(=O)N2CCN(c3ccc(OC)cc3)CC2)cc1	-5.2	-14.4	-2.3	7.6	-1.1	7.4
Clc1ccc(C2=Nn3c(nnc3-c3n[nH]c4c3CCC4)SC2)cc1	18.2	27.6	13.5	-1.2	7.4	54.8*
c1ccc(CNc2ncnc3ccccc23)cc1	27.6	5.3	22.2	4.3	83.9	51.5*!
COc1ccccc1Nc1ccc2c(O)cc(S(=O)(=O)O)cc2c1	17.3	-8.6	-7.8	8.5	1.6	78.5*
COc1ccc(-c2cnc(C(O)c3ccccc3)[nH]2)cc1 (stereo unspecified)	50.8*	·	·	-173.3	-74.6	24.6

High-throughput results deposited in PubChem BioAssay by several laboratories.
